These results are taken from PubChem BioAssay AID1850 (Southern Research Specialized Biocontainment Screening …, 2009).

“And” between values parts separate entries of the source, which are not always exact repeats. Equal values may be shown once. Out of some 310,000 compounds screened, about 1,000 (0.32%) were called active. Only a sample is shown. Potency and affinity values are given separately. Values without a mark were called inactive. How the calls were made is not given here.

The nature of this test: PhoP regulon inhibitors, Salmonella typhi PhoP promoter GFP reporter, confirmatory (AID 1850).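 Further: 0% = induced wells with vehicle and 100% = uninduced wells.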 Conditions: fluorescence, 4 h, at 50 µM, hits give high values.
The inhibition is the drop in the measured response relative to a control, in per cent. For the compound `O=C(O)c1cc(C(F)(F)F)nc2c(C(F)(F)F)cccc12`, the inhibition is -2.04%.

As for `OC(c1cc(C(F)(F)F)nc2c(Cl)cc(Cl)cc12)C1CCCCN1` (stereo not drawn), the inhibition was 0.54%.

`COc1ccc(OC)c(C(O)C2CCCCN2)c1` (stereo not drawn): the inhibition was -3.76%.

For the compound `OC(c1cc(-c2ccc(C(F)(F)F)cc2)nc(C(F)(F)F)c1)C1CCCCN1` (stereo not drawn), the inhibition is -0.73%.

For the compound `COc1ccc(C2Cc3ccccc3C(=O)O2)cc1` (stereo not drawn), the inhibition is 7.74%.

With `CSCCC(NC(N)=O)C(=O)NCc1cccc(Cl)c1` (stereo not drawn), the inhibition is 3.4%.

`CN(C(=O)c1ccco1)c1nc(-c2ccccc2)cs1`: the inhibition is -0.59%.

On to `CN(C)C(=O)c1cn(-c2ccccc2)nc1-c1cc2ccccc2oc1=O`, for which the inhibition was -9.39%.

`Clc1ccc(/C=C/c2nc3ccccc3[nH]2)c(Cl)c1`: the inhibition was 7.7%.

`CSC1=NC(C)(C)C=C(/C=C/c2ccc(Cl)cc2Cl)N1`: the inhibition is 4.11%.

For `CC(c1ccccc1)N1CC(C(=O)NC2CCCC2)CC1=O` (stereo not drawn), the inhibition is -13.4%.

As to `CCOC(=O)CC1(NC(=O)C2CCC(=O)N(Cc3ccccc3F)C2)CCCCC1` (stereo not drawn), the inhibition was -14.3%.

With `CN(C)CCCN(C(=O)c1ccco1)c1nc2c(F)cc(F)cc2s1`, the inhibition is 1.38%.

On to `CCn1cc(C(=O)O)c(=O)c2cc(F)c(N3CCN(C(=S)NC(=O)c4ccccc4Cl)CC3)cc21`, for which the inhibition is 11.6%.

With `CCn1cc(C(=O)O)c(=O)c2cc(F)c(N3CCN(C(=S)NC(=O)c4ccccc4Br)CC3)cc21`, the inhibition is -18.1%.

Take `Cc1cc(S(=O)(=O)Nc2ccc(C(=O)N3CCN(c4ccccc4O)CC3)cc2)ccc1F`: the inhibition is -8.67%.

As to `COc1ccc(Cn2cc(F)c(=O)n(C)c2=O)cc1[N+](=O)[O-]`, the inhibition was 4.35%.

Consider `Cc1ccc(S(=O)(=O)N2CCCC(C(=O)NCC3COCCO3)C2)cc1` (stereo not drawn), for which the inhibition was -3.93%.

Consider `COc1cc([N+](=O)[O-])cc(/C=N\NC(=O)C2COc3ccccc3O2)c1O` (stereo not drawn), for which the inhibition is 16.3%.

Turning to `O=C(N/N=C\c1ccc(O)c([N+](=O)[O-])c1)C1COc2ccccc2O1` (stereo not drawn), the inhibition is 1.19%.

With `O=C(N/N=C\c1ccc(-c2ccccc2[N+](=O)[O-])o1)C1COc2ccccc2O1` (stereo not drawn), the inhibition was 6.46%.

As to `O=C(N/N=C/c1cccc([N+](=O)[O-])c1)C1COc2ccccc2O1` (stereo not drawn), the inhibition is -0.57%.

With `CCOC(=O)C1(Cc2ccccc2C(F)(F)F)CCN(Cc2ccon2)CC1`, the inhibition was -14.2%.

Turning to `O=C(Cn1cnc(S(=O)(=O)N2CCCC2)c1)Nc1cccc(Br)c1`, the inhibition was -2.76%.

Turning to `O=C(Nn1cnnc1)c1ccccc1-c1ccccc1`, the inhibition is 9.02%.

With `COc1cccc(-c2ccc3nnc(SCC(=O)N4CCCC4)n3n2)c1`, the inhibition was 1.13%.

Regarding `CCN1C(=O)NC(c2ccc(Cl)cc2)C2=C1CCCC2=O` (stereo not drawn), the inhibition is -16.4%.

Turning to `OCCN1CCN(CC(O)COC(c2ccc(F)cc2)c2ccc(F)cc2)CC1` (stereo not drawn), the inhibition was -5.69%.

On to `O=C(CN1CCCC1)N1CCCC(c2ccc(F)cc2)c2ccc(F)cc21` (stereo not drawn), for which the inhibition was -12.7%.

In the case of `N/C(CC(=O)Nc1ccc(F)c(Cl)c1)=N\OC(=O)c1cccs1`, the inhibition is -6.75%.

As for `CC(=O)Cc1nsc(Nc2ccc(C)cc2)n1`, the inhibition is 0.05%.

With `COC(=O)c1cc(-c2cccc([N+](=O)[O-])c2)c2c(=O)n(C)c(=O)n(C)c2n1`, the inhibition was 0.74%.

In the case of `CC1CCC(C(C)C)C(OC(=O)COC(=O)c2ccccc2N)C1` (stereo not drawn), the inhibition was -3.26%.

Regarding `CC1CCC(C(C)C)C(OC(=O)Cn2c(-c3ccc(F)cc3)[n+](C)c3ccccc32)C1` (stereo not drawn), the inhibition was 9.13%.

As for `CC1CCC(C(C)C)C(OC(=O)CSc2nccc(=O)[nH]2)C1` (stereo not drawn), the inhibition was -9.72%.

As to `CC1CCC(C(C)C)C(OC(=O)Cn2c(-c3ccccc3)[n+](C)c3ccccc32)C1` (stereo not drawn), the inhibition is 7.04% and -8.34%.

With `CC1CCC(C(C)C)C(OC(=O)COC(=O)c2ccc(N)cc2)C1` (stereo not drawn), the inhibition was -3.86%.

Regarding `CC1CCC(C(C)C)C(OC(=O)Cn2c(-c3ccc(Br)cc3)[n+](C)c3ccccc32)C1` (stereo not drawn), the inhibition was -12.1%.

As for `CCOC(=O)c1cnc2ccc(OC)cc2c1NCCN1CCOCC1`, the inhibition is -3.63%.

On to `COc1ccc(OC)c(NC(=O)c2nnn(CC(=O)Nc3ccc4c(c3)OCO4)c2N)c1`, for which the inhibition was -17.1%.

Take `CN(C(=O)C1CCN(S(=O)(=O)c2cccs2)CC1)C1CCCCC1`: the inhibition was -11.4%.

For `CCC(C)(C)c1ccc(OCCCC[n+]2cccc(C)c2C)c(C(C)(C)CC)c1`, the inhibition is 9.55%.

In the case of `Cc1ccc[n+](Cc2ccc([N+](=O)[O-])cc2)c1`, the inhibition is -2.48%.

In the case of `Cc1cc(=O)oc2cc(OCCCC[n+]3ccccc3)ccc12`, the inhibition is -6.05%.

Take `CC(=O)Nc1ccc(OCCC[n+]2ccccc2)cc1`: the inhibition is -5.56%.

With `CC(=O)Nc1ccc(OCCC[n+]2cccc(C(=O)[O-])c2)cc1`, the inhibition was 5.76%.

For `CCCCOc1ccc(CCN)cc1Cl`, the inhibition was -8.19%.

In the case of `CCCCCc1ccc(OCCCC[n+]2ccc(C)cc2)c(CCCCC)c1`, the inhibition was -3.58%.

Consider `CCC(C)(C)c1ccc(OCCCC[n+]2ccc(C)cc2)c(C(C)(C)CC)c1`, for which the inhibition is 6.7%.

For the compound `COc1ccc(N(C(C)C(=O)N/N=C/c2ccc(OCC(C)C)cc2)S(C)(=O)=O)cc1` (stereo not drawn), the inhibition was -7.5%.

On to `O=c1[nH]c(=O)n(C2CCCCCC2)c(O)c1C=NCc1cccnc1`, for which the inhibition was 0.08%.

Consider `Cn1nc(CC(=O)Nc2ncc(Br)s2)c2ccccc2c1=O`, for which the inhibition is -7.27%.

With `COc1ccc(S(=O)(=O)N2CCCC(C(=O)NC3CC3)C2)cc1Cl` (stereo not drawn), the inhibition is 4.9%.

In the case of `CC1CCCN(C2=NC(=O)/C(=C/c3cn(-c4ccccc4)nc3-c3cccc(S(=O)(=O)N(C)C)c3)S2)C1` (stereo not drawn), the inhibition is -7.62%.

For the compound `Cc1cc(Br)c(NC(=O)COC(=O)CSc2nnc(-c3ccc(Cl)cc3)o2)c(Br)c1`, the inhibition is 6%.

`Cc1ccc(S(=O)(=O)NCCC(=O)Nc2ccc(Cl)c(Cl)c2)cc1`: the inhibition was -0.17%.

As to `COCc1cc(=O)n2[nH]c(N)nc2n1`, the inhibition was 6.29%.

Consider `CCOC(=O)[C@@H]1[C@H]2COc3cc(OC)ccc3[C@@H]2N2C(=O)N(c3ccc(C)cc3)C(=O)[C@]12C`, for which the inhibition is -2.59%.

For `CC[n+]1c(/C=C/N(C)c2ccccc2)sc2ccc(Cl)cc21`, the inhibition is -2.8%.

For the compound `CCn1c(/C=C/N(C)c2ccccc2)[n+](CC)c2ccc(Cl)cc21`, the inhibition was 20.2%.

Take `Cc1ccc(SCC(=O)NCCSC(C)(C)C)cc1`: the inhibition was -5.44%.

As for `CC(=O)Nc1ccc(S(=O)(=O)NCCCc2ccccc2)cc1`, the inhibition is -4.81%.

Take `Cc1ccc2sc(N(CCCN(C)C)C(=O)c3nc4ccccc4s3)nc2c1C`: the inhibition was 11.1%.

`Cc1ccc2nc(N(CCCN(C)C)C(=O)c3ccc(Br)s3)sc2c1`: the inhibition was 4.27%.

Regarding `CC(NCc1ccc(Cl)cc1)C(O)c1ccccc1` (stereo not drawn), the inhibition was 32.7%.

As to `CC(NCc1ccccc1Cl)C(O)c1ccccc1` (stereo not drawn), the inhibition is 3.04%.

In the case of `CSc1ccc(CNC(C)C(O)c2ccccc2)cc1` (stereo not drawn), the inhibition is 20.7%.

On to `CC(NCc1ccc(Cl)cc1Cl)C(O)c1ccccc1` (stereo not drawn), for which the inhibition was -10%.

Regarding `CCOc1ccc(-c2nc(CSCC(=O)NC3CC3)c(C)o2)cc1`, the inhibition was 5.51%.

Take `O=C(Nc1cc(Cl)ccc1-n1cncn1)c1ccc(F)c(S(=O)(=O)N2CCOCC2)c1`: the inhibition is 6.99%.

As to `CC(C)c1ccc(NC(=S)N2CCN(Cc3ccccc3)CC2)cc1`, the inhibition is 14.4%.

In the case of `COc1ccc(CC(=O)N2CCC(Nc3nc4ccccc4n3Cc3ccc(F)cc3)CC2)cc1`, the inhibition is 8.15%.

On to `COc1ccc(CNc2nc3ccccc3n2CCN2CCOCC2)cc1`, for which the inhibition was 14.4%.

For `CC(C)=C(NC(=O)c1ccccc1Br)C(=O)NCCc1nc2ccccc2[nH]1`, the inhibition is 3.02%.

Take `Cc1ccccc1Nc1nc(Nc2ccccc2C)nc(SC2=NCCS2)n1`: the inhibition is 5.86%.

With `OC(CNCC(c1ccc(Cl)cc1Cl)c1c[nH]c2ccccc12)c1ccccc1` (stereo not drawn), the inhibition was -5.36%.

For `CCCCNC(=S)NCC(c1ccccc1)c1c[nH]c2ccccc12` (stereo not drawn), the inhibition was 0.6%.

On to `O=C(O)CCN1C(=O)c2ccc(NC(=O)C(c3ccccc3)c3ccccc3)cc2C1=O`, for which the inhibition is 3.59%.

Regarding `Cn1c(=O)c2c(ncn2CC(=O)Nc2nc(-c3ccccc3Cl)cs2)n(C)c1=O`, the inhibition was 21.1%.

`Cc1cc(C)c2c(N)c3cccc(C)c3nc2n1`: the inhibition is -7.17%.

Turning to `CCc1ccc2nc3nc(C)cc(C)c3c(N)c2c1`, the inhibition is -15%.

Consider `CC(=O)c1ccc(NC(=O)CSc2nc(N)c3cc4c(nc3n2)CCCC4)cc1`, for which the inhibition is -7.23%.

Take `Cc1cc(C)c(OCC(=O)OCC(=O)NCCC2=CCCCC2)c(C)c1`: the inhibition is 1.39%.

Take `CC12CN3CCN(C1)CC(C)(C3)C2=NN`: the inhibition is 6.55%.

Regarding `Oc1ccc2ccccc2c1/C=N/Nc1ccccc1`, the inhibition is -3.44%.

With `NC(=S)N/N=C/c1c(O)ccc2ccccc12`, the inhibition was -1.9%.

As for `O=C(N/N=C\c1c(O)ccc2ccccc12)c1ccc(O)cc1`, the inhibition is -4.79%.

As to `Cc1ccccc1/C=N/Nc1nc2ccccc2c(=O)n1O`, the inhibition was -20.3%.

Turning to `Cc1ccc(C(=O)N/N=C/c2c(O)ccc3ccccc23)cn1`, the inhibition was -2.29%.

Regarding `O=c1c2ccccc2nc(N/N=C/c2ccc(O)cc2)n1O`, the inhibition was 10.2%.

Consider `CC(C)(C)C(=O)Nc1ccnn1C1CCN(C(=O)c2ccc(Cl)cc2F)CC1`, for which the inhibition was -1.83%.

In the case of `Cc1cc(OCc2nc(-c3cccnc3)no2)c(C)cc1Br`, the inhibition was -4.41%.

Consider `O=C1[C@@H]2Cc3c([nH]c4ccccc34)C(c3cccc(Br)c3)N2C(=O)CN1C1CCN(Cc2ccccc2)CC1` (stereo partly drawn), for which the inhibition was 0.55%.
